From PubChem BioAssay
Only some compounds are listed: those with a hit (about 9.2% of all), similar ones and a draw of the others.
ELG1 repair inh: ELG1-dependent DNA repair inhibition | HEK293T ELG1-luciferase reporter, luminescence, 16 h; DNA damage induced by 5-fluorouridine | Potency, µM (titrated, usually from 46.1 µM), inactives show at the highest dose activity change, negative = inhibition, usual class: inhibitors | 2.3% of 330,000 active | AID 504467; note: % is set by controls: 0 for no effect and ±100 for the full control effect; nearly all actives have a fitted effect of over 55% in size
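DMSO vehicle served as the neutral condition. Each well held 2,000 cells given 5-fluorouridine plus compound; after 16 hr at 37 °C/5% CO2, ONE-Glo was added and luciferase measured 30 min later.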
FLuc counter: firefly luciferase modulation, counter-screen for miR-21 project. P08659. purified FLuc, Km substrates, luminescence inhibition. Potency, µM (highest dose often 57.5 µM), for the others: top-dose activity change, negative = inhibition, most hits filed as inhibitors. 6.9% of 360,000 active. AID 588342;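 note: plate controls were vehicle for no effect and reference inhibitor for full effect; nearly all actives have a fitted effect of over 55% in size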
Target sequence (P08659 whole entry, looked up): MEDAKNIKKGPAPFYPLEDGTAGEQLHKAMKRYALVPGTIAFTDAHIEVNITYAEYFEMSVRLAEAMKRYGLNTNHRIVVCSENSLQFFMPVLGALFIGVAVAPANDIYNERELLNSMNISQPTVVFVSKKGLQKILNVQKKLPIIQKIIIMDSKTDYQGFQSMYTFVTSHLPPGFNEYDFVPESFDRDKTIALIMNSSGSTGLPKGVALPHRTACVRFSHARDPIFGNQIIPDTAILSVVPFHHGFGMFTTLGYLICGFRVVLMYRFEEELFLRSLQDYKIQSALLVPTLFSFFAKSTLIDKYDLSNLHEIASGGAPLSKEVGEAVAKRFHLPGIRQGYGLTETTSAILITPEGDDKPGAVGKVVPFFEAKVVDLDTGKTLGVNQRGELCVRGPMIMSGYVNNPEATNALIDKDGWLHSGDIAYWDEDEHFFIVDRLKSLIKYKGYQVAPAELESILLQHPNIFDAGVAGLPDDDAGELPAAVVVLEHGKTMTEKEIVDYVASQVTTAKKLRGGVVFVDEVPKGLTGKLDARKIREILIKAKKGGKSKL
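Biochemical qHTS of compounds, final roughly 60 µM downward over six points, against 10 nM purified firefly luciferase using Km concentrations of substrates (10 uM D-luciferin, 10 uM ATP) in Tris acetate pH 7.5 buffer; luminescence output.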
NPC1 prom act: activators of NPC1 promoter; Huh7 NPC1 promoter luciferase reporter, 24 h; Potency, µM (doses to about 9.22 µM), for inactives: at the highest dose activation, actives largely listed as activators; 2.4% of 320,000 active; note: % of control where 0% means no effect; nearly all actives have a fitted effect of over 60% in size
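Stably transfected Huh7 (NPC1 promoter→luciferase), 1500 cells/well in Opti-MEM + 10% FBS, 2 h settle, then compound 24 h at 37 °C. Luminescence after 10 min with Amplite reagent.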
ELG1 genotox: inducers of genotoxicity in HEK293T ELG1-luciferase cells | Potency, µM (doses to about 46 µM), inactives show top-dose activity change, positive = activation, actives largely listed as activators | HEK293T ELG1-luciferase reporter, luminescence, 16 h | 1.3% of 330,000 active; note: % of control where 0% means no effect; nearly all actives have a fitted effect of over 60% in size
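After overnight (16 hr) compound treatment at 37 °C, ELG1-luciferase HEK293T cells were lysed with ONE-Glo; luminescence quantified 30 min later at room temperature.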
Rab9 promoter act: Rab9 promoter activation | AID 485297 | Huh7 Rab9 promoter-luciferase reporter, luminescence, 24 h | 2.8% of 320,000 active | Potency, µM (series often up to 9.22 µM), without a hit: at the top dose activation, negative = inhibition, hits mostly activators; note: % of control where 0% means no effect; nearly all actives have a fitted effect of over 60% in size
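Using Huh7 cells stably transfected with Rab9 promoter–luciferase, compounds were incubated 24 h at 37 °C, 5% CO2; luciferase luminescence was read 10 min after reagent addition.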
SMN2 splice up: increases expression of the SMN2 splice variant. HEK293 SMN2-luciferase splicing reporter, luminescence, 30-36 h. Potency, µM (titrated, usually from 46.1 µM), inactives show top-dose activity change, positive = activation, actives largely listed as activators. 2.8% of 210,000 active. AID 1458; note: % of control where 0% means no effect; nearly all actives have a fitted effect of over 55% in size
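HEK293 cells carry an SMN2 […]–luciferase reporter in which exon 7 inclusion puts luciferase in frame. Cells were plated 10-12 h before compound addition, then incubated 30-36 h at 37C. ONE-Glo luminescence was read; sodium butyrate at 4.5 mM final served as control.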
* marks the source's active call; other numbers are inactive results; ? = inconclusive; . = no result shown; [ ] = dose if it differs, or a comment. Calls come from the whole dose curve; as a rule, active = well fitted curve in the direction sought with a large enough effect; inconclusive = small, poorly fitted or top-dose-only effect, or another doubt; inactive = no such curve, though single readings can be large; an effect the other way counts as inactive or inconclusive. Potency is the fitted concentration of half-maximal effect.

SMILES	ELG1 repair inh	FLuc counter	NPC1 prom act	ELG1 genotox	Rab9 promoter act	SMN2 splice up
CC(=O)NCCC1CCN(C(=O)c2cc(COc3ccc(C)nc3)on2)CC1	-18.9%	0.1%	-3.1%	-7.0%	-0.9%	.
Cc1cc(=O)[nH]c(N/N=C/c2ccc(-c3ccc(F)cc3)o2)n1	?	6.01µM*	25.9%	9.5%	?	.
CN(C(=O)CSc1nc2ccccc2n1C)C1CCS(=O)(=O)C1 (stereo not given)	?	6.0%	-0.6%	3.3%	0.7%	.
COc1cc(OC)c(NC(=O)CCCNC(=O)Cn2cnc3sc(C)c(C)c3c2=O)cc1Cl	?	-0.3%	0.4%	5.3%	0.6%	.
CC(=O)N1c2ccc(S(=O)(=O)N3CCC(C(=O)N4CCCC(C)C4)CC3)cc2CC1C (stereo not given)	-25.0%	1.1%	-9.9%	-5.5%[9.26 µM]	-17.3%	.
Cc1ccc(N/C=C2\CCCCC2=O)nc1	?	21.3µM*	3.9%	?	?	17.8%
CN(C)c1ccc(CNS(=O)(=O)c2ccc3c(c2)NC(=O)CS3)cc1	6.8%	-0.8%	-0.4%	-1.7%	0.0%	.
O=C(Nc1ccccc1F)c1ccc(CSc2ncccn2)cc1	?	?	3.55µM*	?	3.55µM*	?
C=CCNC(=O)c1ccc(-c2nc(-c3ccc(Cl)c(Cl)c3)cs2)cc1	0.0%	0.9%	-3.6%	1.6%	1.0%	-7.2%
CCc1cccc(N(C(=O)c2csnn2)C(C(=O)NC2CCCCC2)c2cccnc2)c1 (stereo not given)	-2.0%	0.1%	-0.1%	6.9%	-1.1%	.
O=C(CSc1ccc2c(c1)OCCO2)NC(=O)NC1CCCC1	0.731µM*	-3.4%	4.5%	-6.3%	10.1%	4.1%
CC(C)(C)C(=O)Cn1ncc(N2CCOCC2)c(Br)c1=O	?	-2.4%	6.9%	8.8%	26.1%	7.0%
CCOc1cccc(-c2nnc3n2N=C(c2cc(OC)ccc2OC)CS3)c1	5.17µM*	-0.3%	-31.9%	-1.1%	-13.6%	-66.4%
O=C(O)CCCNc1cc(N2CCC3(CC2)OCCO3)c2noc3c2c1C(=O)c1ccccc1-3	?	10.7µM*	3.98µM*	?	2.24µM*	-35.6%
O=C(NC(=S)Nc1ccc(N2CCOCC2)cc1)c1cccs1	?	23.9µM*	?	9.2%	0.794µM*	.
COc1ccc2c(C)c(CCC(=O)NCCc3ccc(OC)c(OC)c3)c(=O)oc2c1	.	4.6%	.	.	.	-3.6%
COc1ccccc1NC(=O)c1ccc(Br)o1	?	-13.9%	1.1%	?	-5.2%	26.5%
CCCCOc1ccc(C(=O)NCC(=O)NCC(c2ccc(F)cc2)N2CCOCC2)cc1 (stereo not given)	9.8%	3.5%	-2.1%	1.0%	2.6%	.
COc1ccc(NC(=O)c2c(N)c(C(=O)c3ccc(OC)cc3)n3ccccc23)cc1	.	-5.0%	.	.	.	3.6%
COc1ccc(C(=O)c2ccc(CC(=O)O)s2)cc1	15.5%	12µM*	-3.1%	2.2%	-2.6%	-7.1%
Cc1cc(C)n(-c2nc(-c3ccccc3)cs2)n1	?	9.53µM*	26.3%	18.4µM*	?	22.9%
CCC/C(=N/NC(=O)c1ccc2c(c1)OCO2)c1cccs1	?	16.9µM*	13.2%	12.7%	?	20µM*
CC1CCC/C(=C\Nc2ccc3c(c2)OCO3)C1=O (stereo not given)	?	8.49µM*	?	10.3µM*	?	?
COc1cc(-c2nc3nc(C)cc(C)n3c2Nc2ccc(Cl)cc2)ccc1O	.	-8.8%	.	.	.	2.1%
O=C(c1cccs1)N(CCN1CCCCC1)CC1CCCN(C2CCCC2)C1 (stereo not given)	?	16.9µM*	22.9%	17.7%	?	.
SMILES	ELG1 repair inh	FLuc counter	NPC1 prom act	ELG1 genotox	Rab9 promoter act	SMN2 splice up
Cc1ccc(S(=O)(=O)N(C)CC(=O)OCC(=O)NCCN2C(=O)CSC2=O)cc1	6.3%	1.0%	-3.7%	2.3%	-2.5%	.
COc1ccccc1N1CCN(C(=O)CNC(=O)c2cn(-c3ccccc3OC)c(=O)c3ccccc23)CC1	27.4%	6.75µM*	7.4%	6.7%	22.2%	9.0%
COc1ccccc1/C=C/C=N/NC(=O)c1cccs1	?	10.7µM*	2.51µM*	?	3.16µM*	.
COc1cccc(OCc2cc(C(=O)NCCc3cccc(C)n3)no2)c1	-3.0%	2.5%	-3.1%	-0.2%	-1.7%	.
COc1ccc2nc(NCCCNC(=O)c3cc(OC)c(OC)c(OC)c3)c(C#N)cc2c1	15.8µM*	-2.0%	-3.3%	-7.3%	1.8%	-2.8%
Cc1ccc(NCc2ccco2)cc1C	24.1%	?	-3.7%	2.3%	-1.5%	.
C/C(Cn1nnc([N+](=O)[O-])n1)=N\NC(=O)c1ccc(O)cc1O	10.5%	?	6.7%	-8.8%	-7.3%	-15.9%
Cc1cc(C)nc(N/N=C/c2ccccc2Cl)n1	?	?	22.4%	14.5%	?	.
N#Cc1c(/N=C/c2cccnc2)sc2c1CCCC2	0.0%	2.69µM*	-2.7%	2.7%	-4.1%	.
O=C(NC1CCCC1)c1cc2c(ccc3ccccc32)o1	?	6.01µM*	1.41µM*	4.61µM*	1µM*	12.6µM*
CCCNC(=O)c1csc(Nc2cccc3ccccc23)n1	-26.1%	?	-0.7%	-6.2%	-3.0%	.
COc1cccc(/C=N/Nc2snc(SC)c2C#N)c1O	?	4.78µM*	1.2%	2.6%	2.6%	-61.6%
Cc1ccc(C(=O)OCC(=O)NCc2ccc(Cl)cc2Cl)o1	11.1%	-8.9%	3.0%	0.3%	-2.9%	.
O=C(Nc1ccc(Cl)c(Cl)c1)Nc1ccccc1O	?	6.01µM*	3.98µM*	?	3.98µM*	.
CC(C)NC(=O)/C=C/C(=O)O	12.4%	-1.4%	-4.3%	0.1%	-3.7%	0.0%
COc1ccc(N=C2SCC(=O)N2Cc2ccccc2)cc1	?	-10.4%	-2.0%	9.0%	-0.9%	-13.3%
CCNc1nc(NCC)nc(N/N=C/c2cc(OC)c(OC)c(OC)c2)n1	?	?	-4.1%	-5.9%	0.1%	.
C/C(CC(=O)Nc1ccc([N+](=O)[O-])cc1)=N\NC(=O)c1ccccc1O	-1.3%	12µM*	2.5%	-0.9%	-2.1%	.
COc1cc(C(=O)N/N=C/c2sc(=O)n(-c3ccccc3)c2Cl)cc(OC)c1OC	-7.2%	6.01µM*	-4.2%	6.7%	-7.6%	-4.5%
COc1ccc(S(=O)(=O)N2CCC(c3nc4ccccc4[nH]3)CC2)cc1	?	1.8%	-1.7%	0.0%	-8.7%	.
